About 21,000 targets were measured; listed, in parts, are those with the largest changes and a random draw of the rest.
Compound: CC1Cc2ccccc2N1C(=O)C1CCCN(C1)C(=O)CCl (mixture of isomers) [TRIM25 ligand 11 (diastereomer mixture)]
Experiment: probe-labelled cysteine peptide fold change vs DMSO (competition) (log2 fold change); higher = less target engagement (more negative = stronger competition)
Conditions: 50 µM; THP-1; incubation time: 4 h
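Also: competitive chemoproteomic profiling in live THP-1 cells with an iodoacetamide desthiobiotin (IA-DTB) probe, comparing probe-labelled peptide intensities in compound-treated cells against DMSO-treated controls.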

Target	probe-labelled cysteine peptide fold change
EDC4_Q6P2E9_838_ETCSTLAESPR (UniProt Q6P2E9)	-0.146
FGD3_Q5JSP0_284_QEVCGNLTLQHHMLEPVQR (UniProt Q5JSP0)	-0.0514
ECM1_Q16610_269_FSCFQEEAPQPHYQLR (UniProt Q16610)	0.858
FBN2_P35556_941_CELDTACPR (UniProt P35556)	0.26
FAM111B_Q6SJ93_212_LCIYALK (UniProt Q6SJ93)	-0.0141
EXOC5_O00471_194_YHDLECQLIQEFTSAQR (UniProt O00471)	0.157
FASN_P49327_2369_AKLTPGCEAEAETEAICFFVQQFTDMEHNR (UniProt P49327)	-0.005
EPRS_P07814_1301+1309_VACVQVVIIPCGITNALSEEDK (UniProt P07814)	-0.139
EPHX2_P34913_232_VTGIQLLNTPAPLPTSCNPSDMSHGYVTVKPR (UniProt P34913)	-0.204
EIF3M_Q7L2H7_52_GAEISEENSEGGLHVDLAQIIEACDVCLKEDDK (UniProt Q7L2H7)	0.134
FTH1_P02794_91_KPDCDDWESGLNAMECALHLEK (UniProt P02794)	0.847
FAM241A_Q8N8J7_2_CSAGELLR (UniProt Q8N8J7)	0.559
EIF1B_O60739_69_FACNGTVIEHPEYGEVIQLQGDQRK<|>EIF1_P41567_69_FACNGTVIEHPEYGEVIQLQGDQRK (UniProt P41567+O60739)	-0.022
FUBP3_Q96I24_366_CGLVIGK (UniProt Q96I24)	0.0606
FECH_P22830_403_QLTLSCPLCVNPVCR (UniProt P22830)	0.0221
EIF3K_Q9UBQ5_87_CMIDQAHQEERPIR (UniProt Q9UBQ5)	0.0963
FAM98B_Q52LJ0_220_INDALSCEYECR (UniProt Q52LJ0)	0.0911
EIPR1_Q53HC9_95_VLTCAAVWR (UniProt Q53HC9)	0.137
ELP3_Q9H9T3_456_CSEETFR (UniProt Q9H9T3)	0.202

Target	probe-labelled cysteine peptide fold change
EHHADH_Q08426_227+233_QHPGCLAQEACVR (UniProt Q08426)	0.0162
EXOSC8_Q96B26_60_LGNTTVICGVK (UniProt Q96B26)	0.0231
ENOSF1_Q7L5Y1_67_GTEVVVCAVNALAHHVLNK (UniProt Q7L5Y1)	0.0621
FNBP1_Q96RU3_511_RQSGLYDSQNPPTVNNCAQDR (UniProt Q96RU3)	-0.0608
FUBP3_Q96I24_109_IQAESGCK (UniProt Q96I24)	0.192
ELP5_Q8TE02_151_LPCTTLCQVLHAVSHQDSCPGDSSSVGK (UniProt Q8TE02)	0.114
FLNB_O75369_991_KVVPCLVTPVTGR (UniProt O75369)	-0.0535
EIF1_P41567_94_NICQFLVEIGLAKDDQLK (UniProt P41567)	-0.0838
EFTUD2_Q15029_476_IEHTYTGGVDSDLGEAMSDCDPDGPLMCHTTK (UniProt Q15029)	-0.51
EEF1A1_P68104_411_FLKSGDAAIVDMVPGKPMCVESFSDYPPLGR (UniProt P68104)	1.14
ETFDH_Q16134_387_LTFPGGLLIGCSPGFMNVPK (UniProt Q16134)	-0.698
FAR2_Q96K12_104+111_EDMQELLSCTNIIFHCAATVR (UniProt Q96K12)	0.0839
FH_P07954_434_LLGDASVSFTENCVVGIQANTER (UniProt P07954)	-0.961
F2_P00734_407_WVLTAAHCLLYPPWDK (UniProt P00734)	0.154
FRRS1_Q6ZNA5_107_NAEDLNGPPIGSFTLIDSEVSQLLTCEDIQGSAVSHR (UniProt Q6ZNA5)	0.341
FAM111B_Q6SJ93_351_NYYFCSLPR (UniProt Q6SJ93)	0.026
F2_P00734_564_RGDACEGDSGGPFVMK (UniProt P00734)	0.325
EIF3D_O15371_438_WTCCALLAGSEYLK (UniProt O15371)	0.0445
FHL2_Q14192_275_GFLTERDDILCPDCGK (UniProt Q14192)	-0.0756

From the supplement of paper PMC12067093, “Discovery and optimisation of a covalent ligand for TRIM25 and its application to targeted protein ubiquitination” (Chemical Science, 2025)
